Screens: PubChem BioAssay, Broad Institute
NOMO-1 viab: NOMO-1 AML cell viability reduction, primary screen, STK33 inhibitor project, CellTiter-Glo luminescence | inhibition, % (no concentration beside the values) | actives 7.5% (n = 37,000) | NOMO-1 AML viability, 72 h; in the data active = inhibition above about 80%; inconclusive = no clear call, values can overlap the other calls
Hedgehog inh: Hedgehog pathway signaling inhibitors, primary screen, luminescence, Shh-LIGHT2 cells, Gli-luciferase | actives 2.1% (n = 22,000) | AID 2313, 2010 | inhibition, % (concentration not given with the values) | Shh-LIGHT2 Gli-luciferase reporter, 30 h;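 active = mean inhibition across valid replicates above about 65%, limit read from the data; inconclusive = mean under the limit, yet half or more replicates past it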;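 note: pathway switched on by Shh-conditioned medium diluted 1 in 25 in low serum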
PD-1 reversal: activators reversing PD-1 mediated T-cell inhibition, primary screen, luminescence, primary human CD4 T cells, PD-L1 beads; 29,000 tested, under 10 active; activation, % (no concentration beside the values); CellTiter-Glo 96 h; call rule not given here;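 note: 0% = median vehicle wells and 100% = positive control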
The depositor's hits bear a star. Rows were chosen to be rich in hits. Some 7.7% of all compounds tested hit in one or more screens of this group.

`C=C(CCCCCCCC(=O)O)C(=O)OC` gave NOMO-1 viab 20.1, Hedgehog inh -16.4 and PD-1 reversal 3.0.
For C[C@H]1CN([C@@H](C)CO)C(=O)Cc2cc(NC(=O)Nc3ccc(F)cc3)ccc2O[C@@H]1CN(C)Cc1ccc(Cl)c(Cl)c1 the results were NOMO-1 viab 96.5*, Hedgehog inh -14.4 and PD-1 reversal -0.7.
C[C@@H]1CN([C@H](C)CO)C(=O)c2cc(NC(=O)Nc3cccc4ccccc34)ccc2O[C@@H]1CN(C)Cc1ccc(C(F)(F)F)cc1 was read as NOMO-1 viab inconclusive, Hedgehog inh 0.1 and PD-1 reversal -5.4.
Screening COc1ccccc1-c1c(C(F)(F)F)oc2cc(OCC(=O)OC(C)C)ccc2c1=O returned NOMO-1 viab 95.7*.
`C[C@@H]1C[C@H]2[C@@H]3CCC4=CC(=O)C=C[C@]4(C)[C@@]3(Cl)[C@@H](O)C[C@]2(C)[C@@]1(OC(=O)c1ccco1)C(=O)CCl` gave NOMO-1 viab 113.7*, Hedgehog inh 22.8 and PD-1 reversal -7.0.
Cc1ccc(O)c(NC(=O)c2nc3ncccn3n2)c1 was read as NOMO-1 viab 5.4 and PD-1 reversal 2.5.
COc1cccc2sc(NC(=O)c3ccc(S(=O)(=O)N(C)C)cc3)nc12 was read as NOMO-1 viab 26.6, Hedgehog inh 31.1 and PD-1 reversal 2.7.
For CC1(C)CC[C@@]2(C(=O)O)C(C1)C1=CCC3[C@@]4(C)CC[C@H](O[C@@H]5O[C@H](C(=O)O)[C@@H](O[C@@H]6OC[C@@H](O)[C@H](O)[C@H]6O)[C@H](O)[C@H]5O)C(C)(C)C4CC[C@@]3(C)[C@]1(C)C[C@H]2O (some centres not stated) the results were Hedgehog inh 2.1.
For COCCNC(=O)Nc1ccc2nc(-c3ccccn3)c(-c3ccccn3)nc2c1 the results were NOMO-1 viab 27.1 and PD-1 reversal 2.5.
C[C@H]1CN([C@@H](C)CO)C(=O)Cc2cc(NC(=O)Nc3ccccc3)ccc2O[C@@H]1CN(C)Cc1ccc(Cl)c(Cl)c1 was read as NOMO-1 viab 31.3, Hedgehog inh 20.2 and PD-1 reversal -0.4.
CCCOc1ccc(Oc2nc(NCC)nc(OC)n2)nn1 was read as NOMO-1 viab 0.8.
`COc1ccccc1-n1nnnc1SCC(=O)Nc1ccccc1F` gave NOMO-1 viab 14.3 and PD-1 reversal -0.8.
For CC(C)NC(=O)N(C)C[C@@H]1Oc2c(NC(=O)CCCCCC(=O)Nc3ccccc3N)cccc2C(=O)N([C@H](C)CO)C[C@H]1C the results were NOMO-1 viab 6.6 and PD-1 reversal 0.7.
CC1CC2OC(C)(C)OC2C(OC(=O)c2ccccc2)O1 (configuration not stated) was read as NOMO-1 viab 8.4, Hedgehog inh 20.2 and PD-1 reversal 0.6.
Screening C[C@H](CO)N1C[C@H](C)[C@@H](CN(C)Cc2ccc3c(c2)OCO3)Oc2c(NC(=O)Nc3ccc(C(F)(F)F)cc3)cccc2C1=O returned NOMO-1 viab 103.8* and Hedgehog inh 12.6.
Screening C[C@@H]1CN([C@H](C)CO)C(=O)Cc2cc(NS(=O)(=O)c3ccccc3)ccc2O[C@H]1CN(C)Cc1ccc(Oc2ccccc2)cc1 returned NOMO-1 viab 72.1, Hedgehog inh 29.3 and PD-1 reversal -2.3.
C=CCNc1sc(C)nc1C(N)=O was read as NOMO-1 viab 6.8, Hedgehog inh 15.4 and PD-1 reversal -0.7.
NNC(=O)Cn1nnc(N2CCCC2)n1 was read as NOMO-1 viab -6.7 and PD-1 reversal -0.2.
CC1CCCC2OC2C(=O)c2c(O)cc(O)cc2CC(=O)O1 (configuration not stated) was read as NOMO-1 viab 14.6, Hedgehog inh -18.7 and PD-1 reversal 1.6.
Screening C[C@@H]1CN([C@H](C)CO)C(=O)c2cccc(NC(=O)CCCCCC(=O)Nc3ccccc3N)c2O[C@@H]1CN(C)Cc1ccc(Oc2ccccc2)cc1 returned NOMO-1 viab 139.8* and PD-1 reversal -3.5.
Screening C[C@H]1CN([C@@H](C)CO)C(=O)c2cccc(NC(=O)Nc3ccc(C(F)(F)F)cc3)c2O[C@@H]1CN(C)Cc1ccc2c(c1)OCO2 returned NOMO-1 viab 109.5*, Hedgehog inh -9.2 and PD-1 reversal -4.5.
`C[C@@H]1CN([C@@H](C)CO)C(=O)c2cc(NC(=O)CCC(F)(F)F)ccc2O[C@@H]1CN(C)Cc1ccc(Cl)c(Cl)c1` gave NOMO-1 viab 93.2* and PD-1 reversal -2.4.
`C[C@H]1CN([C@@H](C)CO)C(=O)Cc2cc(NC(=O)Nc3ccccc3)ccc2O[C@@H]1CN(C)S(=O)(=O)c1ccc(Cl)cc1` gave NOMO-1 viab 20.1, Hedgehog inh -30.4 and PD-1 reversal -1.0.
CC1(C)CC(=O)C2=C(C1)NC1=C(C(=O)c3ccccc31)C2c1ccc(OC(=O)CN2C(=O)C3CCCCC3C2=O)cc1 (configuration not stated) was read as NOMO-1 viab 13.1 and PD-1 reversal 1.5.
`COc1ccc(S(=O)(=O)NCc2cccnc2)c(C)c1C` gave NOMO-1 viab 14.9 and PD-1 reversal 1.8.
`Cc1ccc(OCC(=O)Nc2ccc(Cl)cc2C(=O)O)cc1C` gave NOMO-1 viab 16.1 and PD-1 reversal 1.6.
CCc1cccc(C)c1NC(=O)CN(C)S(=O)(=O)c1ccccc1 was read as NOMO-1 viab 22.2.
`CC(C)=CCc1c(O)ccc2ccc(=O)oc12` gave NOMO-1 viab 8.0, Hedgehog inh -46.9 and PD-1 reversal 1.8.
For N/C(=N/C(=S)Nc1ccccc1)N1CCOCC1 the results were NOMO-1 viab 7.8, Hedgehog inh -36.4 and PD-1 reversal 2.4.
`C[C@H](CO)N1C[C@H](C)[C@H](CN(C)Cc2ccc(Cl)c(Cl)c2)Oc2ccc(NC(=O)Nc3ccccc3)cc2C1=O` gave NOMO-1 viab 113.4*, Hedgehog inh 19.3 and PD-1 reversal 0.1.
For C[C@H](CO)N1C[C@H](C)[C@@H](CN(C)Cc2ccc(Oc3ccccc3)cc2)Oc2c(NS(=O)(=O)c3ccc(Cl)cc3)cccc2C1=O the results were NOMO-1 viab 104.0*, Hedgehog inh 2.5 and PD-1 reversal -3.6.
For COC(=O)c1c(NC(=O)CSc2ncnc3sc(C)c(C)c23)sc(C)c1C the results were NOMO-1 viab -11.8 and PD-1 reversal -0.5.
Screening O=c1cc(N2CCOCC2)oc2c1ccc1ccccc12 returned NOMO-1 viab 17.6, Hedgehog inh -70.0 and PD-1 reversal -1.4.
Screening C[C@]12CCC3c4ccc(O)cc4CCC3C1CCC2=O (some centres not stated) returned NOMO-1 viab 19.0 and Hedgehog inh 89.2*.
Screening COC(=O)c1ccccc1NC(=O)C1=C(C)NC(=S)NC1c1ccc(OC2CCCC2)c(OC)c1 (configuration not stated) returned NOMO-1 viab 24.0 and PD-1 reversal -2.7.
For C[C@@H]1CN([C@H](C)CO)C(=O)c2cccc(N(C)C)c2O[C@@H]1CN(C)Cc1ccc(-c2ccccc2)cc1 the results were NOMO-1 viab 24.9, Hedgehog inh -13.3 and PD-1 reversal -0.3.
O=C(Nc1ccc(Cl)cc1C(=O)NCCO)c1ccc(Cl)cc1Cl was read as NOMO-1 viab 16.3.
